In all, about 47,000 compounds went through this assay and about 2,500 (5.3%) were called active. This is one part of a sample in which actives are shown more often than they occur. Unmarked numbers belong to inactive results. Cut-off read from the data, not from the text of the source: active = inhibition above about 30%; inactive = the rest.

The target in the assay is Ubiquitin carboxyl-terminal hydrolase 30 (Homo sapiens) (UniProt Q70CQ3). Kind of assay: blocks human USP30 ubiquitin-rhodamine cleavage (AID 1645860). Particulars: purified USP30, Ub-rhodamine cleavage fluorescence; at 25 µM; active compounds read high.
Sequence of Ubiquitin carboxyl-terminal hydrolase 30 (Homo sapiens) (Q70CQ3 whole entry, looked up): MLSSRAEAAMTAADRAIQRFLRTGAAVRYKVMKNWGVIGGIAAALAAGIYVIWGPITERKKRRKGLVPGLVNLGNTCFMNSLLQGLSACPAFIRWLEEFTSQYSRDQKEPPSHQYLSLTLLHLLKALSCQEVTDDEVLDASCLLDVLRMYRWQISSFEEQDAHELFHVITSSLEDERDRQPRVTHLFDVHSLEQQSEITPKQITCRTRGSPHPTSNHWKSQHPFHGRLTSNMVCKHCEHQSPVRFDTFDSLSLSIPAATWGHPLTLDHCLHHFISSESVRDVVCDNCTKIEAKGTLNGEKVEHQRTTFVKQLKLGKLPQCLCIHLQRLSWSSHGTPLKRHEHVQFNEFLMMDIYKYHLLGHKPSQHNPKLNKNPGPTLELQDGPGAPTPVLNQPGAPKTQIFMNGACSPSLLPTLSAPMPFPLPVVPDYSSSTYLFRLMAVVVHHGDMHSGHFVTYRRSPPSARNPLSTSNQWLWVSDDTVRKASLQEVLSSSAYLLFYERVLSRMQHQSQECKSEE
For `N#Cc1ccc(NC(=O)Nc2cccn(Cc3ccccc3F)c2=O)cc1`, the inhibition (usually the drop in the measured response relative to a control, in per cent) was 11.4%. Consider `CN1CCN(S(=O)(=O)c2cccc(C(=O)Nc3cccc(S(N)(=O)=O)c3)c2)CC1`, for which the inhibition is 7.83%. To `CCc1nc(SCC(=O)Nc2cc(Cl)ccc2Cl)c2oc3ccccc3c2n1` belongs 20%; to `CCOc1ccc2nc(NC(=O)CN3CCC(C(N)=O)CC3)sc2c1`, -1.04%. To `COc1cccc(C2C(C(=O)Nc3ccccc3C)=C(C)Nc3ncnn32)c1OCc1ccccc1` (centres undefined) belongs -8.1%; to `COc1ccccc1OCCC(=O)Nc1cccc(S(=O)(=O)N(C)C)c1`, 11.1%; to `Cc1cc(C(=O)CSc2nnc(-c3ccc(F)cc3)n2C)c(C)n1C`, -35%. The result for `O=C(COc1ccccc1Cl)NCC(c1ccco1)N1CCOCC1` (centres undefined) reads -52.2%; that for `Cc1ccc(Cn2c(C(=O)O)c(CNC(C)CCc3ccccc3)c3ccccc32)cc1` (centres undefined), 35.8% (active). Regarding `COc1ccc(N2C(=O)N(Cc3ccccc3)S(=O)(=O)c3cccnc32)cc1`, the inhibition is 13.9%. To `CCOc1ccccc1N1CCN(C(=O)c2snc(-c3ccncc3)c2N)CC1` belongs 1.69%; to `Cc1ccc(S(=O)(=O)N(CC(=O)NC(C)c2ccccc2)Cc2ccccc2F)cc1` (centres undefined), 32.6% (active). The result for `Cc1ccccc1-c1nc(-c2cccc(OCC(=O)N3CCOCC3)c2)no1` reads 44.8% (active); that for `Cc1ccc(S(=O)(=O)Nc2ccc(-c3c[n+]4ccccc4n3C)cc2)cc1`, 21.2%; that for `O=C(Nc1ccccc1F)C1CCCN(c2nnc3ccccn23)C1` (centres undefined), 8.96%. To `CCOc1nc(-c2ccc(Cl)cc2Cl)nc2ccccc12` belongs 13.4%. Consider `CSc1nc2c(c(Nc3ccc(C(C)=O)cc3)n1)CCC2`, for which the inhibition was 80.5% (active). The result for `CC(=O)N1CCCc2ccc(NC(=O)c3cccc([N+](=O)[O-])c3)cc21` reads 16.5%; that for `C[C@]12C(=O)N(C3CC3)CC(=O)N1CC(c1ccccc1Cl)c1c2[nH]c2ccccc12` (some centres undefined), 21.3%.

In the case of `Cc1cc(=O)oc2c(C)c(OC(C)C(=O)NCc3ccncc3)ccc12` (centres undefined), the inhibition is 6.63%. Take `Cc1cccc(NC(=O)c2cccn2Cc2noc(C3CC3)n2)n1`: the inhibition is -19.2%. To `Cc1cccc(-c2cccc(C3CCCN(C(=O)c4cnccn4)C3)n2)c1` (centres undefined) belongs -38%; to `O=C(NCc1ccccc1F)c1nnn(-c2ccccc2)n1`, 14.4%.

On to `COc1cc(Cn2cnc3c([nH]c4ccc(Br)cc43)c2=O)cc(OC)c1`, for which the inhibition was 57.3% (active). As for `O=C(NCC1CC1)c1nc(-c2ccc3[nH]ccc3c2)no1`, the inhibition was 0.789%. To `Cn1cc(CCNC(=O)Nc2cc(F)ccc2F)c2cccnc21` belongs -16.4%; to `COc1ccc2[nH]c3c(c2c1)CCN1C(=O)N([C@@H](C)C(=O)NCC(=O)O)C(=O)[C@]31C`, -8.05%; to `COc1ccc(-c2cc(C(F)F)n3ncc(C(=O)N(C)Cc4c(C)nn(C)c4C)c3n2)cc1`, -14.7%. To `Cc1ccc(CNC(=O)c2nc(-c3cn(-c4ccc(Br)cc4)nc3C)no2)o1` belongs 30.2% (active); to `O=C(CCN1C(=O)c2cccnc2Sc2ccccc21)Nc1cc(F)ccc1F`, 14.9%; to `CC(C)c1nc2oc3c(N4CCN(CCO)CC4)ncnc3c2c2c1CCC2`, 18.4%.

On to `CC(C)[C@H](NC(=O)N1CCn2c1nc1ccccc12)C(=O)NCCc1ccccc1`, for which the inhibition is -9.82%. To `O=C(c1cc2occc2c(Nc2ccc(F)cc2)n1)N1CCN(C(=O)c2ccco2)CC1` belongs 32.6% (active); to `CCCCN(c1ccccc1)S(=O)(=O)c1cccc(C(=O)OCC(=O)NCc2ccc3c(c2)OCO3)c1`, 47.1% (active). Consider `OCc1ccccc1-c1cnc2sc(NCCc3ccccn3)nn12`, for which the inhibition was 16.3%.

Regarding `O=S(=O)(c1ccc(Cl)c(-c2nnc(-c3ccccc3)o2)c1)N1CCOCC1`, the inhibition was 8.47%. The result for `Cc1noc(-c2cccn2Cc2ccc(F)cc2)n1` reads -50.7%; that for `COc1ccc(C2=Nc3ncnn3C2=NCc2ccc(F)cc2)cc1OC`, 0.0164%; that for `CCOc1ccccc1-c1nc(-c2nnn(Cc3ccccc3)c2C)no1`, 51.6% (active). To `Cc1ccc(CNC(=O)c2ccc(-c3cccnc3)nc2)cc1` belongs 18.3%; to `O=C(CCCOc1ccc(F)cc1F)N1CCC(c2[nH]nc3nccnc23)CC1`, -12.7%. The result for `CC1CCC(NC(=O)Cn2c(=O)[nH]c3ccccc3c2=O)CC1` (centres undefined) reads 26.9%; that for `CCn1c(SCC(=O)Nc2ccc3c(c2)OCCO3)nnc1C(C)C`, 9.74%; that for `CN1CCN(C(=O)C2=NOC3(CCCNC3)C2)C(c2ccccc2)C1` (centres undefined), -3.49%.

For `COc1ccc(C2(C(=O)Nc3cccnc3)CCOCC2)cc1`, the inhibition is -2.08%. On to `O=C(Nc1c(C(=O)N2CCOCC2)oc2ccccc12)c1ccccc1F`, for which the inhibition was 10.2%.

Consider `CCN(CC)c1ccc(C2C3=C(CC(C)(C)CC3=O)Nc3ccccc3N2C(=O)Cc2ccccc2)cc1` (centres undefined), for which the inhibition was -64.2%.

Take `COc1ccc(CNC(=O)c2ccccc2-c2ncc(-c3ccccc3)o2)cc1`: the inhibition was -5.92%.

Regarding `O=C(Nc1ccc(N2CCN(C3CCCC3)C2=O)nc1)c1cccnc1`, the inhibition was -14.2%. Regarding `O=c1ccc(-c2nc(-c3cnccn3)no2)cn1Cc1cccc(Br)c1`, the inhibition is -4.12%. To `COc1cc(Cl)ccc1-c1nc(-c2cccc(C(=O)N3CCCC3)c2)no1` belongs 16.1%; to `N#Cc1ccccc1Cn1c(=O)n(CCCC(=O)NCc2ccc(F)cc2)c(=O)c2ccccc21`, 20.9%; to `O=c1ccc(-c2nc(-c3cnccn3)no2)cn1Cc1ccccc1C(F)(F)F`, 41.2% (active). In the case of `COCCn1cnc2nnc3ccc(C(=O)NC(C)C)cc3c21`, the inhibition is -9.87%. To `Cc1nc2ccccc2c(=O)n1CC(=O)N1CCCc2ccccc21` belongs 17.4%. The result for `O=C(Nc1ccccc1F)Nc1nnc2cccc(Cl)n12` reads -21.8%; that for `CCOc1ncccc1C(=O)NNC(=O)c1cn(-c2ccccc2)nc1-c1ccccc1`, -0.192%. The result for `CCOc1ccc2[nH]c3c(=O)n(Cc4cccnc4)cnc3c2c1` reads 22%; that for `CC(O)CNc1ncnc2c1oc1nc(C(C)C)c3c(c12)CCC3` (centres undefined), 38.1% (active).

For the origin of these results see PubChem BioAssay AID1645860 (Buhrlage Lab, Dana-Farber Cancer Institute and Novartis …, 2021).
